Cycloheximide cs: Cycloheximide Counterscreen for Small Molecule Inhibitors of Shiga Toxin. max response, %. actives 12% (n = 300,000). cell reporter, cycloheximide protein synthesis inhibition counterscreen; in the data active means max response mostly above about 13%, no sharp cut-off; inactive means mostly below about 14%; further: read at 38.3 µM for the half of the compounds with a filed dose
LmPK inhibitor: qHTS Assay for Inhibitors of Leishmania Mexicana Pyruvate Kinase (LmPK) | purified LmPK, Kinase-Glo ATP luminescence, 1 h | Potency, µM (series often up to 57.5 µM), actives largely listed as inhibitors | actives 0.37% (n = 290,000) | AID 1721, 2009
Target sequence (Q27686 whole entry, looked up): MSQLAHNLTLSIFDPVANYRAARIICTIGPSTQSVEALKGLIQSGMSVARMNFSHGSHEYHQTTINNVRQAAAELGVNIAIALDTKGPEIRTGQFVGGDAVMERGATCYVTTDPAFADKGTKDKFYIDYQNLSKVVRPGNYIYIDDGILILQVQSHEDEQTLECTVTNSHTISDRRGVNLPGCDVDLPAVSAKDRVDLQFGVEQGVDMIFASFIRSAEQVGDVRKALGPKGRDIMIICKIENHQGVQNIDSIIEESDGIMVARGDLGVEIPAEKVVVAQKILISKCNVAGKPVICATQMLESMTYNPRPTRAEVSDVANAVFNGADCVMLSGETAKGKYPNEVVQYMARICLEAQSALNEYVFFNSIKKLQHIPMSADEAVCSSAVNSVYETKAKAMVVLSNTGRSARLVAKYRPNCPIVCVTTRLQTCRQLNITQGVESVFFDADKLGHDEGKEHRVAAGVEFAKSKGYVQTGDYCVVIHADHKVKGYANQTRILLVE
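qHTS format; LmPK 0.1 nM; substrates PEP 0.5 mM and ADP 0.1 mM. One-hour room-temperature incubation, then coupled luciferase luminescence; 0.5 nM enzyme wells mark activation.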
Shiga toxin inh: A qHTS for Small Molecule Inhibitors of Shiga Toxin; Vero cells, Shiga toxin protein synthesis inhibition reporter; actives 9.2% (n = 290,000); AID 2315, 2010; inhibition, % at 38.7 µM; in the data active means inhibition mostly above about 28%, no sharp cut-off; inactive means mostly below about 43%
FBPA Giardia inh: qHTS Assay for Inhibitors of Fructose-1,6-bisphosphate Aldolase from Giardia Lamblia | Potency, µM (highest dose often 59.6 µM), actives largely listed as inhibitors | purified Giardia FBPA | A8B2U2 | actives 0.71% (n = 290,000); further: nearly all actives have a fitted effect of over 55% in size
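Giardia FBPA (40 nM reagent) was preincubated 10 min at RT with compound (up to 57.5 uM final), then substrate plus GAPDH/TPI/NAD/arsenate coupling system with diaphorase/resazurin was added; resorufin fluorescence (525/598 nm) was read after 20 min.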
TbPYK inhibitor: qHTS of Trypanosoma Brucei Inhibitors; pyruvate kinase (Trypanosoma brucei), Q57TT1; actives 0.12% (n = 410,000); AID 624173, 2012; TbPYK enzyme, Kinase-Glo Plus ATP luminescence, 45 min; Potency, µM (doses to about 76.8 µM), most hits filed as inhibitors; further: nearly all actives have a fitted effect of over 50% in size
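In this concentration-response screen, enzyme-free wells defined baseline while DMSO plates tracked drift. Each reaction combined TbPYK, substrate, compound and 130 uM ADP for 45 min at room temperature. Kinase-Glo Plus luminescence gave the signal.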
RE007 growth inh: qHTS Assay for Inhibitors of the HIV-1 protein Vpr; S. pombe RE007 Vpr strain, BacTiter-Glo ATP luminescence, 24 h; Potency, µM (titrated, usually from 92.2 µM), usual class: inhibitors; actives 0.21% (n = 360,000); active means well fitted falling curve with a large enough effect; inconclusive means small, poorly fitted or top-dose-only effect; inactive means no such curve, though single readings can be large or run the other way; further: nearly all actives have a fitted effect of over 50% in size
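Fission yeast strain RE007, carrying one chromosomally integrated HIV-1 vpr copy, was seeded at OD 0.01 in PMG+AL medium with 23 nL pinned compound. After 24 h at 30 °C and 99% humidity, viability was read by BacTiter-Glo luminescence.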
A number is an active result; - = inactive; ? = inconclusive; . = not tested or not shown; + = active, no number; ! = a repeat was not active. The entries come from a sample that favours hits as a whole. Unless noted, the call rests on the fitted dose curve; in most records, active means well fitted curve in the direction sought with a large enough effect; inconclusive means small, poorly fitted or top-dose-only effect, or another doubt; inactive means no such curve, though single readings can be large; an effect the other way counts as inactive or inconclusive.

SMILES | Cycloheximide cs | LmPK inhibitor | Shiga toxin inh | FBPA Giardia inh | TbPYK inhibitor | RE007 growth inh
O=C(N/C(=N\O)c1ccccc1)Nc1ccc(Cl)cc1 | - | - | 48 | - | - | -
Cc1cc(C)n(-c2nc(NCc3cccnc3)c3c4c(sc3n2)COC(C)(C)C4)n1 | 22 | - | - | - | - | -
CCOC(=O)c1c(S(=O)(=O)N2CCC(C(=O)N3CCN(c4ccc(F)cc4)CC3)CC2)c(C)n(C)c1C | . | . | . | . | - | .
COC(=O)c1cccc(NC(=O)c2cc3sccc3n2C)c1 | 28.8 | - | 109.0 | - | - | -
O=C(N/N=C/c1c(Cl)cccc1Cl)c1cccc(F)c1 | - | - | - | - | - | -
COc1ccc(CNC(=O)Cn2nc(N3CCN(c4ccccc4)CC3)ccc2=O)c(OC)c1 | . | . | . | . | - | .
CN(C)C(=O)Nc1ccccc1 | 41! | - | 88! | - | - | -
Cn1c(Cl)c(/C=N/OC(=O)c2ccccc2Cl)c2ccccc21 | 14.4 | - | - | - | - | -
O=c1[nH]c(COc2ccc(Br)cc2Cl)nc2ccccc12 | 37 | - | 104 | . | - | -
O=C(NC1=NCCS1)c1cccc2ccccc12 | 26 | - | - | - | - | ?
CCn1c(SCc2nc(-c3ccccc3)no2)nnc1-c1ccco1 | - | - | - | - | - | -
Clc1ccc(-n2cnnn2)cc1 | - | - | - | - | - | -
Cc1nc2c(ccc3nc(NC(=O)c4ccc5c(c4)OCCO5)sc32)s1 | 45.0 | - | - | - | - | -
O=C(Cn1nc(C(F)(F)F)c2c1CCCC2)Nc1ccc(F)c(Cl)c1 | . | . | . | . | - | .
Cc1ccccc1NC(=O)CCCC(=O)c1ccccc1 | - | - | - | - | - | -
O=C(O)CSCC(=O)Nc1ccccc1 | . | . | . | . | - | -
COc1ccc(-c2nnc(SC)o2)c(OC)c1 | 21 | - | 72 | - | - | -
COC(=O)c1sccc1NC(=O)Nc1ccc(C(C)=O)cc1 | 45 | - | 53 | . | - | -
CC1(C)CC(=O)c2sc(NC(=O)C3COc4ccccc4O3)nc2C1 (centres undefined) | 34 | - | 32 | - | - | -
Cc1ccc2c(c1)COc1c3ccc(C(=O)N4CCCCC4)cc3nn1-2 | 34 | - | - | - | - | -
Cn1ccs/c1=N\C(=O)Nc1cccc(C(F)(F)F)c1 | 28 | - | 69 | - | - | -
Cc1ccccc1CNC(=O)Cc1csc2ccccc12 | . | . | . | . | - | .
COc1ccc(C(=O)OCC(=O)c2ccc[nH]2)c(OC)c1 | . | . | . | . | - | -
COC(=O)Cn1c(=NC(=O)c2ccc(Cl)s2)sc2cc(C)ccc21 | 18 | - | - | - | - | -
O=C(COCc1cc(-c2cccs2)on1)N1CCN(c2ccccc2)CC1 | . | . | . | . | - | .
SMILES | Cycloheximide cs | LmPK inhibitor | Shiga toxin inh | FBPA Giardia inh | TbPYK inhibitor | RE007 growth inh
CCN(CC)S(=O)(=O)c1ccc2c(c1)N(CC(=O)Nc1cccc(C#N)c1)C(=O)CO2 | . | . | . | . | - | .
O=C(Nc1cccc2cccnc12)c1ccccc1Cl | . | . | . | . | - | -
Cc1ccc(NC(=O)CSc2nc(C)c(C)c(C)n2)c([N+](=O)[O-])c1 | - | - | - | - | - | -
CCOc1ccc(C(=O)NC(C)C2COc3ccccc3O2)cc1 (centres undefined) | 11 | - | - | - | - | -
C=CCNC(=O)Nc1ccc(OCC)cc1 | 12.0 | - | - | - | - | -
COc1cc(NC(=O)C(CC(C)C)N2Cc3ccccc3C2=O)cc(OC)c1 (centres undefined) | . | . | . | . | - | .
O=C(NCc1ccccn1)Nc1ccc(Cl)c(Cl)c1 | 26 | - | 55 | - | - | -
O=C(NCCOc1ccccc1)C1CCC(=O)N(CCc2ccc(Cl)cc2)C1 (centres undefined) | 19 | - | - | . | - | -
CCOC(=O)c1cccc(Nc2ncnc3ccccc23)c1 | 25 | - | 32 | - | - | -
CC(=O)Nc1cccc(Oc2ccc3c(c2)C(=O)NC3=O)c1 | 22 | - | . | - | - | -
O=C(CCn1c(=O)c2cccn2c2ccc(F)cc21)NCCc1ccccc1Cl | . | . | . | . | - | .
Cc1c(Cl)ccc2sc(N3CCN(C(=O)C4CC4)CC3)nc12 | . | . | . | . | - | .
CCOc1ccc(C(=O)CCc2nc3ccccc3s2)cc1 | 22 | - | 62 | - | - | -
CN(C(=O)Nc1ccccc1)C1CCCCC1 | - | - | - | - | - | -
Cc1ccc(C)c(OCc2cc(C(=O)N(C)Cc3nccs3)no2)c1 | 22.9 | - | 52.0 | - | - | -
N#Cc1ncc(-c2ccc3c(c2)OCCOCCOCCOCCO3)nc1C#N | - | - | - | - | - | -
CCOC(=O)c1c(C)nc(-c2ccccc2)nc1NC(C)=O | - | - | - | - | - | -
CCN(CC)CCn1c(NCc2cc(OC)ccc2OC)nc2ccccc21 | - | - | - | - | - | -
OCCN1CCN(C(=S)c2ccc(Cl)cc2)CC1 | - | - | - | - | ? | -
CN(C)c1ncc2nc(-c3cc(F)cc(F)c3)c(=O)n(CCc3ccccc3)c2n1 | . | . | . | - | . | .
CC(C)(C)SCCNC(=O)c1ccccc1 | 37 | - | - | - | - | -
COc1ccc(-c2cc(C(=O)Nc3ccc(C)c(C)c3)no2)cc1 | - | - | - | - | - | -
COc1ccc(C2=CC(=O)C[C@H](c3ccc(F)cc3)C2)c(OC)c1 | . | . | . | . | - | -
COc1ccccc1C1c2c(-c3ccc(Cl)cc3)n[nH]c2C(=O)N1c1ccc(C)cc1 (centres undefined) | . | . | . | . | - | .
O=C1/C(=C/c2cccnc2)Sc2ccccc21 | - | ? | - | - | - | 28µM
O=C(Cc1noc2ccccc12)Nc1ccc(Cl)cc1 | 35 | - | - | - | - | -
Cc1ccc(NC(=O)c2ccc3snnc3c2)cc1C | 37 | - | 74 | - | - | -
COc1c(-c2ccc(O)c(O)c2)oc2cc(O)cc(O)c2c1=O | + | - | - | - | - | -
O=C(Nc1ccc(NC(=O)c2ccco2)nc1)c1ccco1 | - | - | - | - | - | -
CCOC(=O)CSc1nc2cc3c(cc2cc1C)OCO3 | - | - | - | - | - | -

Screening results: PubChem, National Center for Advancing Translational Sciences (NCATS)
